According to PubChem BioAssay (NCI):
Compounds without any hit were thinned out: in the full panel of roughly 83,000, 20% have a hit.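 The test compound was applied at a single concentration to cells in 96-well plates for 48 hours, and percent growth was recorded.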 Active and inactive are the calls of the source. How the source made its calls: active means growth percent below 10; inactive means the rest.

What follows are compounds tested on HOP-92 NSCLC (assay: NCI-60 one-dose screen, 48 h (100 = growth as untreated, 0 = no growth, -100 = all killed)). Conditions: 10 µM.

| Compound | growth |
| --- | --- |
| Cc1ccc(N)cc1[N+](=O)[O-] | 90% (inactive) |
| CC(C)COC(=O)COC(=O)OCCOCCOC(=O)OCC(=O)OCC(C)C | 95.7% (inactive) |
| Nc1ccc(N)c([N+](=O)[O-])c1 | 109% (inactive) |
| CC1(c2ccccc2)NC(=O)NC1=O (centres undefined) | 100% (inactive) |
| O=[N+]([O-])c1ccc(CO)cc1 | 110% (inactive) |
| O=c1cc(-c2ccccc2)[nH]c2c1CCCC2 | 46.7% (inactive) |
| C=C1CC/C=C(\C)C(=O)C[C@@H]2[C@@H]1CC2(C)C | 88.4% (inactive) |
| Brc1cnc2ccccc2c1 | 95.1% (inactive) |
| C=CCNc1nnc(C)s1 | 83% (inactive) |
| COc1ccc(/C(C#N)=C2C=C/C(=N/O)c3ccccc3\2)cc1 | 13.3% (inactive) |
| Cc1cc(C)c(CC(=O)O)c(C)c1 | 90.5% (inactive) |
| Cc1ccc(O)c(C(=O)c2ccccc2)c1 | 93.8% (inactive) |
| COc1ccc(C(O)c2ccccc2)cc1 (centres undefined) | 93.4% (inactive) |
| CCOC(=O)c1cc(/C=C/c2ccc(Cl)cc2Cl)on1 | 100% (inactive) |
| CC(=O)c1ccc(C)c(N)c1 | 92.9% (inactive) |
| NC(=S)CN1CCOCC1 | 91.9% (inactive) |
| CNC(=S)NC(C)(C)C | 83.1% (inactive) |
| CC(=O)Nc1c(C)cc(C)cc1C | 69% (inactive) |
| O=C(Nc1cc(-c2ccccc2)[nH]n1)c1ccc(Cl)cc1 | 81.4% (inactive) |
| O=C(OCC(O)C1OC(c2ccccc2)OC(COC(=O)c2ccccc2)C1O)c1ccccc1 (centres undefined) | 89.8% (inactive) |

| Compound | growth |
| --- | --- |
| O=C(NC1CCCCC1)OCc1c(COC(=O)NC2CCCCC2)c(-c2ccc(Cl)c(Cl)c2)n2c1CCC2 | -1.46% (active) |
| CC(C)=C(NC(=O)c1ccccc1)C(=O)O | 84.5% (inactive) |
| Nc1ccc(N=Nc2ccc(S(=O)(=O)O)cc2)c2ccccc12 | 76.9% (inactive) |
| CCCCOC(OCCCC)c1ccccc1 | 101% (inactive) |
| CN(C)c1ccc(C(c2ccc(O)cc2)c2ccc(N(C)C)cc2)cc1 | 90.9% (inactive) |
| CN(C)c1ccc(CNC(C(=O)c2ccccc2)c2ccccc2)cc1 (centres undefined) | 78.9% (inactive) |
| CC(=O)OCC1CCCO1 (centres undefined) | 97.4% (inactive) |
| Cc1cc(C(O)(c2ccc(Nc3ccccc3)cc2)c2ccc(Nc3ccc(S(=O)(=O)O)cc3)cc2)ccc1N (centres undefined) | -23.8% (active) |
| CN(C)Cc1cc(C(C)(C)CC(C)(C)C)ccc1O | 77.1% (inactive) |
| Oc1ccc(Cc2ccccc2)c2cccnc12 | -0.901% (active) |
| C=CC[N+](C)(C)C | 86% (inactive) |
| COc1ccccc1C1OC2=Nc3cc(C)c(C)cc3NC2C1=O (centres undefined) | 67.7% (inactive) |
| CC(C(=O)O)(C1CCCCC1)C1(O)CCCCC1 (centres undefined) | 104% (inactive) |
| O=C1C[C@H](c2ccccc2)[C@H](c2ccccc2)C1 | 70.9% (inactive) |
| CN1C(=O)CN2CCc3ccccc3C2c2cc(Cl)ccc21 (centres undefined) | 77.2% (inactive) |
| C1CNC(C2=NCCN2)=N1 | 93.6% (inactive) |
| O=c1[nH]c(O)c(/C=C2/C=Nc3ccccc32)[nH]1 | 84.5% (inactive) |
| COc1cccc(Sc2ccc([N+](=O)[O-])c3no[n+]([O-])c23)c1 | 3.91% (active) |
| NC(=O)c1ccc(N=C(N)N=C(N)N)cc1 | 83.2% (inactive) |
